Screens deposited in PubChem BioAssay by several laboratories.
Compounds with a hit are over-represented: about 3.2% of the library has one in this group of screens.
TcdB inh: inhibitors of Clostridioides difficile toxin B glycohydrolase; P18177; TcdB glycohydrolase enzymatic assay, plate reader; inhibition, % at 9.99 µM; AID 652162; 0.24% of 350,000 active; in the data active means inhibition above about 10%
GDH-TPI counter: counter-screen for M. tuberculosis FBA inhibitors: GDH-TPI coupled enzymes | AID 588335 | inhibition, % at 4.8 µM | 1.2% of 360,000 active | GDH-TPI coupled enzyme counterscreen, NADH absorbance; in the data active means inhibition above about 30%;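 further: 0% = DMSO wells and 100% = wells lacking the enzyme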
PrPC TRFRET: reduces human prion protein on the cell surface; P04156; cell surface PrPC, TR-FRET read-out; 0.43% of 370,000 active; inhibition, % at 13.8 µM; in the data active means inhibition above about 24%; further: 0% = median of the test wells and 100% = reference compound wells
Y pestis TopoI: inhibitors of Yersinia pestis topoisomerase I; Y. pestis Topo-I cleavage product accumulation, plate reader; activity, % at 10 µM; 0.064% of 360,000 active; AID 504884; in the data active means activity above about 50%, passing the limit was not always enough
Mtb FBA inh: Mtb fructose-bisphosphate aldolase inhibition; P9WQA3; purified M. tuberculosis FBA, fluorescence read-out; inhibition, % at 1 µM; 2.3% of 360,000 active; in the data active means inhibition above about 27%;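 further: 0% = vehicle and 100% = reference inhibitor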
* = called active by the depositor; . = no result given; + = active, no number.

SMILES | TcdB inh | GDH-TPI counter | PrPC TRFRET | Y pestis TopoI | Mtb FBA inh
C[C@H](CO)N1C[C@H](C)[C@@H](CN(C)C)Oc2ccc(N(C)C)cc2CC1=O | -10 | . | . | . | .
Cc1ccc2oc(=O)cc(CN3CC(C)OC(C)C3)c2c1 (stereo unspecified) | 0 | 10 | -9 | 1 | -2
O=C(C[C@H]1C=C[C@@H](NC(=O)c2ccccc2)[C@H](CO)O1)NCCc1ccncc1 | -1 | . | . | . | .
Cn1c2ccccc2c2c(C(=O)NCc3ccco3)cn(C3CCCCC3)c(=O)c21 | . | 12 | -2 | -10 | 11
C/C(=N\Nc1cc(N2CCOCC2)ncn1)c1ccc(O)cc1 | 28* | 16 | -4 | 0 | -1
CCCCCc1nc2c(=O)n(C)c3ccccc3c2o1 | . | 3 | 4 | 2 | -5
CO[C@@H]1CN(C)C(=O)c2ccc(NC(=O)Nc3cc(F)ccc3F)cc2OC[C@@H](C)N(C(=O)c2cnccn2)C[C@H]1C | 0 | . | . | . | .
C[C@H](CO)N1C[C@H](C)[C@@H](CN(C)C)OCCCC[C@H](C)Oc2ccc(NS(=O)(=O)c3ccc(F)cc3)cc2C1=O | 1 | . | . | . | .
CO[C@H]1CN(C)C(=O)c2cc(NS(=O)(=O)c3ccc(Oc4ccccc4)cc3)ccc2OC[C@H](C)NC[C@H]1C | 2 | . | . | . | .
C[C@@H]1CCCCO[C@@H](CN(C)S(=O)(=O)c2cn(C)cn2)[C@H](C)CN([C@@H](C)CO)C(=O)c2cc(NC(=O)Nc3ccc(F)cc3)ccc2O1 | 0 | . | . | . | .
C[C@@H]1CCCCO[C@H](CN(C)C(=O)CCCN(C)C)[C@H](C)CN([C@H](C)CO)C(=O)c2cc(NC(=O)c3ccccc3)ccc2O1 | 1 | . | . | . | .
C[C@H]1CN([C@@H](C)CO)C(=O)c2cc(C3=CCCCC3)cnc2O[C@@H]1CN(C)C(=O)CN1CCOCC1 | 0 | . | . | . | .
COc1ccc(-c2nc(C#N)c(NCCCN(C)C)o2)cc1OC | . | 12 | 3 | -21 | +
Cc1oc(-c2ccccc2)nc1C(=O)OCC(=O)NCc1ccccc1 | 3 | 3 | 0 | 11 | 6
CC(=O)Nc1sc(N/N=C/c2ccc(O)cc2)nc1-c1ccc(C)cc1 | 2 | 35* | 2 | 1 | 5
CC(C)NC(=O)N(C)C[C@H]1Oc2ccc(NC(=O)Nc3cccc4ccccc34)cc2CC(=O)N([C@@H](C)CO)C[C@@H]1C | 1 | . | . | . | .
C[C@H]1CN([C@@H](C)CO)C(=O)c2c(c3ccccc3n2C)-c2ccccc2CO[C@H]1CN(C)C | 11* | . | . | . | .
C[C@H]1CN([C@@H](C)CO)C(=O)c2cc(NC(=O)C3CC3)ccc2O[C@H]1CN(C)Cc1ccc(C(=O)O)cc1 | -1 | . | . | . | .
O=C1NC(=O)C(Nc2cccc3ccccc23)S1 (stereo unspecified) | . | 36* | -4 | -2 | 7
COc1cccc2c1cc1c(=O)n(CC(=O)NC3CCCCC3)nc(C)n12 | . | 9 | . | -5 | 3
O=c1nc(/C=C/c2ccc(Cl)cc2Cl)cc(C(F)(F)F)[nH]1 | 1 | 41* | -9 | 4 | 2
Cc1cc(=O)oc2c(CN3CCOCC3)c(O)ccc12 | 3 | 38* | 3 | 2 | .
Cc1sc2ncnc(N/N=C/c3ccc(O)cc3)c2c1C | 0 | 48* | -7 | -3 | 1
CCOC(=O)c1c(-c2ccc(OC)cc2)oc2ccc(OCC(N)=O)cc12 | 1 | -2 | -1 | -2 | +
COC(=O)c1cnn(-c2ccc(F)cc2F)c1/C=N/NC(N)=S | 2 | 36* | -4 | -1 | -1
SMILES | TcdB inh | GDH-TPI counter | PrPC TRFRET | Y pestis TopoI | Mtb FBA inh
COc1ccc(/C=C(/NC(=O)c2ccccc2)C(=O)N/N=C/c2sccc2C)cc1 | 0 | 52* | -5 | 26 | -1
Cc1ccc(S(=O)(=O)Nc2ccc3c(c2)C(=O)N([C@@H](C)CO)C[C@@H](C)[C@H](CN(C)C(=O)NC(C)C)OCCCC[C@@H](C)O3)cc1 | -1 | . | . | . | .
CCOC(=O)c1cc(-c2ccccc2)nc2nc(N3CCCCC3)sc12 | . | -10 | 7 | -1 | 18
COc1cc(C2NC(=O)NC(c3ccccc3)=C2C(C)=O)c(Cl)cc1OCC(=O)O (stereo unspecified) | 1 | 7 | -4 | 8 | -3
Cc1cc(NCc2ccccn2)n2c(nc3ccccc32)c1C#N | 1 | 0 | -6 | 0 | 21
COCC(=O)N1[C@@H](CO)[C@@H](c2ccc(-c3ccccc3)cc2)C12CN(C(C)=O)C2 | 0 | . | . | . | .
COc1ccc(CNc2oc(-c3cccc4ccccc34)nc2P(=O)(OC)OC)cc1 | 2 | 7 | 3 | 29 | +
Cc1oc2c(CN3CCCC(C)C3)c(O)ccc2c(=O)c1-c1ccccc1 (stereo unspecified) | 1 | 28 | 4 | -4 | 136*
COc1ccc2sc(-c3ccc(S(C)(=O)=O)cc3)c(C#CCO)c2c1 | 2 | 34* | -22 | -2 | 21
O=C(c1ccc(F)cc1)N1CCCCN2[C@H](C1)[C@@H](c1ccc(-c3ccc(F)cc3)cc1)[C@@H]2CO | 0 | . | . | . | .
COc1ccc(-c2oc3ccc(N4CCOCC4)cc3c2C#CC2(O)CCCCC2)cc1 | 0 | 29 | 7 | 23 | 68*
CSc1nc(SCC(=O)NCc2ccco2)c2c3c(sc2n1)COC(C)(C)C3 | . | 36* | -13 | -8 | 18
Cc1ccccc1CN(C)CC(=O)Nc1ccccc1Oc1ccccc1 | 1 | 6 | 1 | -1 | 3
CCN(CC)c1ccc(/C=N/NC(=O)c2ccco2)c(O)c1 | 0 | 41* | 23 | -12 | 4
COc1ccc2c3c(n(C)c2c1)[C@@H](CO)N(Cc1ccccc1Cl)CC31CCN(C(=O)CN(C)C)CC1 | -5 | . | . | . | .
Cc1ccc2nc(C)c(C(=O)N/N=C/c3cccs3)n2c1 | -1 | 37* | 6 | 3 | 1
C[C@@H]1CN([C@H](C)CO)C(=O)c2ccccc2-c2ccccc2CO[C@@H]1CN(C)Cc1cccc(C(=O)O)c1 | 1 | . | . | . | .
Cc1cc(OCC(=O)NCCN2CCOCC2)cc(C)c1Cl | 0 | 2 | -1 | 0 | 0
COc1cc(/C=C/c2ccc3cccc(O)c3n2)cc(OC)c1OC | 1 | 21 | -23 | 17 | -1
N#C/C(=C/Nc1ccccc1C(=O)O)C(N)=O | -1 | 68* | 7 | 11 | -5
Cc1noc(C)c1NC(=O)N[C@@H]1CC[C@H](CC(=O)NCc2ccc(Cl)c(Cl)c2)O[C@H]1CO | -1 | . | . | . | .
Cc1cc(Cl)n2c(nc3ccccc32)c1C#N | 1 | 7 | -6 | 10 | +
COCCn1c(-c2ccco2)nc2nc3ccccc3nc21 | . | 37* | -30 | 1 | +
Cc1oc2c(CN3CCCCC3)c(O)ccc2c(=O)c1-c1ccc(Cl)cc1 | 0 | 12 | -5 | 3 | 113*
CC(C)CCn1c(N)c(C(=O)OCC2CCCO2)c2nc3ccccc3nc21 (stereo unspecified) | . | 8 | 2 | 20 | 134*
CN(C)/C=C1/C=C(c2ccccc2)OC1=O | 1 | 33* | -5 | 1 | 2
COc1ccccc1-c1c(C)oc2c(CN3CCCC(C)C3)c(O)ccc2c1=O (stereo unspecified) | -1 | 21 | -2 | 1 | +
C/C=C/c1ccc([C@H]2[C@@H](CO)N(C(=O)NC3CCCCC3)[C@H]2C#N)cc1 | -6 | . | . | . | .
CCCCNC(=S)N/N=C/c1ccc(C)s1 | . | 63* | -1 | -1 | 6
CCOc1ccc(NC(=O)CN2CCN(CC(=O)Nc3cccc(F)c3)CC2)cc1 | . | -7 | -6 | 7 | 153*
